# SIRT5 inh – SIRT5 desuccinylase inhibitors, primary screen, biochemical, fluorescence imaging, single point, set 5. 330,000 tested, 1.1% active. Purified SirT5, succinyl-peptide AMC, trypsin-coupled fluorescence. inhibition, % at 15 µM; in the data active = inhibition above about 15%
# NSD2 inh – NSD2 histone methyltransferase inhibitors, primary screen, biochemical, AlphaScreen, single concentration, set 2; 310,000 tested, 0.54% active; Histone-lysine N-methyltransferase NSD2 (Homo sapiens), O96028; NSD2 peptide methylation, 120 min; inhibition, % at 12.5 µM; in the data active = inhibition above about 50%
# CASP6 VEID inh – human caspase-6 inhibitors, primary screen, biochemical, VEID-R110 fluorescence, single point, set 2. P55212. purified caspase-6, Z-VEID-R110 cleavage fluorescence. inhibition, % at 12.5 µM. 350,000 tested, 0.53% active;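 active = mean inhibition across replicates at least about 35%, with every replicate also reaching that limit, limit read from the data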;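 note: 0% = median of neutral control wells and 100% = no fluorescence left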
# ARNT TACC3 PPI – disruptors of ARNT/TACC3 protein interaction, primary screen, biochemical, AlphaScreen, single concentration; Transforming acidic coiled-coil-containing protein 3 (Homo sapiens), Q9Y6A5; AlphaScreen His-ARNT PAS-B/GST-TACC3 binding, luminescence; TACC3 fragment carries E629A point mutation; inhibition, % at 9.99 µM; 390,000 tested, 0.66% active; AID 623870, 2012;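 active = mean inhibition of replicates at least 50% and at least half of replicates each reaching 50%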;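 note: 0% = complete ARNT plus TACC3 wells and 100% = ARNT alone without TACC3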
# PfHsp90 set2 – growth inhibition of PfHsp90-expressing yeast, primary screen, antimalarial PfHsp90 inhibitor project, S. cerevisiae, BacTiter-Glo luminescence, single point, set 2. BacTiter-Glo ATP, 48 h; yeast lacking PDR1 and PDR3 efflux regulators. inhibition, % at 9.4 µM. 310,000 tested, 0.32% active;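 active = every replicate shows inhibition above about 80%, whatever the replicate mean, limit read from the data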;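 note: 0% = DMSO neutral controls and 100% = 20 µM radicicol positive controls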
# * hit, by the source's call; . = no result given; ! = repeats disagree. Rows were chosen to be rich in hits. Some 2.1% of all compounds tested hit in one or more screens of this group.
SMILES,SIRT5 inh,NSD2 inh,CASP6 VEID inh,ARNT TACC3 PPI,PfHsp90 set2
COCCN(CCOC)S(=O)(=O)c1ccc(C(=O)Nc2nnc(C3CC3)o2)cc1,.,.,.,47.0*,10.8
CN(Cc1ccccc1)C(=O)c1ccc(NC(=O)Cc2cccc(NC(=O)C3CCN(C(=O)C4CCCCC4)CC3)c2)cc1,16.1*,.,-2.6,14.9,-8.0
Cc1ccccc1S(=O)(=O)N1CC(=O)N2[C@@H](CO)[C@H](c3ccc(C#CCC4CCCC4)cc3)[C@@H]2C1,16.3*,.,-2.7,.,.
O=C(C[C@H]1CC[C@H]2[C@@H](COC[C@@H](O)CN2C(=O)c2ccncc2)O1)Nc1ccc(-c2ccccc2)cc1,26.9*,.,2.7,10.9,.
CC1(C(=O)NCc2cc(F)cc(C(F)(F)F)c2)C=CC2(CCCCC2)N1C(=O)c1ccccc1 (centres undefined),24.4*,.,0.9,.,-12.7
CCOC(=O)CC1=NN(c2ccccc2)C(=O)/C1=C\c1ccc(N(C)C)cc1,112.5*,17.4,-1.5,1.4,2.6
O=C(O)c1cccc2c1Cc1cc(Cl)ccc1-2,0.0,-1.8,-1.2,-3.3,107.2*
COCCCNC(=O)c1ccccc1Oc1ccccc1,.,0.9,.,-6.1,-34.2
COc1ccc(S(=O)(=O)Nc2ccc3c(c2)C(=O)N([C@@H](C)CO)C[C@@H](C)[C@@H](CN(C)S(=O)(=O)c2ccc(C)cc2)OCCCC[C@H](C)O3)cc1,8.1,.,-1.5,9.1,.
N/C(=N\NS(=O)(=O)c1ccccc1)c1ccccn1,-3.7,-6.1,0.4,66.5*,-2.0
C/C(=N\Nc1nc(N)cc(Cl)n1)c1ccc(F)cc1,-6.4,-1.6,1.5,47.6*,16.4
C=C(C)C(=O)N1CC2(CC(c3cccc(NC(=O)CCCCC)c3)=NO2)C[C@H]1C(N)=O (some centres undefined),23.4*,.,8.0,-1.2,-14.4
C[C@@H]1CN([C@H](C)CO)S(=O)(=O)c2ccc(C#CC3CCCC3)cc2O[C@H]1CN(C)C(=O)Nc1cc(F)ccc1F,15.1*,.,2.1,1.9,.
O=C(NCCCN1CCOCC1)[C@@H]1N[C@@H]2c3ccc(C4=CCCC4)c(=O)n3C[C@@H]2[C@H]1CO,-5.6,.,-1.6,-7.6,.
O=C(/C=C/c1ccccc1Cl)c1ccccc(=O)c1O,.,8.5,.,1.4,95.9*
Cc1c(NC(=O)c2ccc(-c3ccccc3)cc2)cccc1C(=O)O,.,-0.2,0.8,-8.2,6.1
CN(C)c1nc(Nc2ccc(F)cc2)nc(Oc2ccc(F)cc2)n1,-0.4,-0.1,0.3,-6.4,15.9
CCOC(=O)COc1ccc(Br)cc1/C=C/c1[nH]c(=O)[nH]c(=O)c1[N+](=O)[O-],-2.3,-1.3,40.1*,.,-33.8
Cc1cccc(-c2ccc([C@@H]3[C@@H](CO)N4C(=O)CN(C(=O)NC5CCCCC5)C[C@@H]34)cc2)c1,2.3,.,0.6,.,.
O=C(Cc1ccccn1)NCC[C@H]1CC[C@@H](NC(=O)c2ccccc2F)[C@@H](CO)O1,1.2,.,0.3,8.6,.
CNC[C@H]1Oc2ccc(NC(=O)C3CCCCC3)cc2C(=O)N([C@@H](C)CO)C[C@H]1C,-2.5,.,-0.6,-1.1,.
CC(=O)NC[C@@H]1[C@@H](c2ccc(-c3cccnc3)cc2)[C@@H](CO)N1C(=O)C1CCC1,.,.,.,7.3,.
CN(Cc1ccccc1)C(=O)COc1ccc(N(C)S(=O)(=O)c2ccc(F)cc2)cc1,17.9*,-2.7,0.3,4.0,-0.1
CC(C)CC#Cc1ccc2c(c1)O[C@H](CN(C)S(=O)(=O)c1cccc(F)c1)[C@H](C)CN([C@H](C)CO)S2(=O)=O,20.7*,.,1.8,9.7,.
O=C(O)c1ccc(N=Nc2c(O)[nH]c3ccc(Br)cc23)cc1,0.2,4.4,-0.8,.,10.4
SMILES,SIRT5 inh,NSD2 inh,CASP6 VEID inh,ARNT TACC3 PPI,PfHsp90 set2
C[C@@H]1CN([C@H](C)CO)C(=O)CCCn2nncc2CO[C@H]1CN(C)Cc1cccnc1,17.5*!,.,-9.4,-0.3,.
CC(C)NC(=O)N1CCCCN2[C@H](CO)[C@H](c3ccc(C#CC4CC4)cc3)[C@H]2C1,-0.8,.,-3.9,8.4,.
CN(C)C(=O)c1cc(C(=O)c2ccc(C(F)(F)F)cc2F)c[nH]1,34.2*,.,-4.1,-9.6,17.8
O=C(NCCCn1ccnc1)/C(=C/c1ccccc1)NC(=O)c1ccccc1,0.3,-5.0,-8.7,14.8,.
COCC(=O)Nc1ccc2c(c1)[C@@H]1C[C@@H](CC(=O)NCc3ccccn3)O[C@H](CO)[C@@H]1O2,1.8,.,0.4,.,.
O=C(NC1CCC1)[C@@H]1[C@@H](CO)[C@@H]2Cn3c(cccc3=O)[C@@H]2N1CC1CCOCC1,-6.3,.,2.0,-3.6,.
CCSc1nnc(NC(=O)CSc2nncc(=O)n2N)s1,0.5,3.0,0.9,70.0*,.
O=C(O)C[C@@H]1C[C@H]2c3cc(NC(=O)C4CCC4)ccc3O[C@H]2[C@@H](CO)O1,-3.5,.,0.6,.,.
Cc1ccc(C(=O)C2CCN(CC(=O)Nc3nc(C)cs3)CC2)cc1,18.6*,1.2,0.5,1.8,-11.4
Cc1ccnc2c1ccc1c(C)ccnc12,.,11.0,.,69.6*,29.8
COc1ccc(Sc2nnc(-c3ccccc3)cc2C#N)cc1,.,-1.7,.,4.8,.
O=C(OCc1cnc(Cl)s1)c1ccccc1Cl,.,-0.4,.,-3.3,16.4
CCC(C)NC(=O)/C=C/c1cccs1 (centres undefined),16.8*,-1.6,-3.0,4.6,-22.5
CCOC(=O)C1CCCN(Cc2cc(Br)ccc2OC)C1 (centres undefined),.,.,.,-11.2,26.2
C[C@@H]1CCCCO[C@H](CN(C)C(=O)c2ccncc2)[C@@H](C)CN([C@@H](C)CO)C(=O)c2cc(NC(=O)c3ccccc3)ccc2O1,-7.9,.,-3.4,-9.8,.
CC(C)N1C(=O)/C(=C\c2nc3ccccc3c(=O)[nH]2)c2ccccc21,-1.0,.,17.5,-3.9,97.8*
Cc1ccc(S(=O)(=O)/N=C2\C(=O)c3ccccc3C([O-])=C2n2cc[n+](CCC(C)C)c2)cc1,.,.,.,10.5,-24.0
CC1=NOC(=O)/C1=C\c1ccc(-c2cc(Cl)ccc2Cl)o1,.,8.4,.,12.4,2.2
C[C@@H]1CN([C@H](C)CO)C(=O)c2cc(NS(=O)(=O)c3ccc(Cl)cc3)ccc2O[C@@H](C)CCCCO[C@@H]1CN(C)CC1CCCCC1,.,.,.,-9.4,.
O=C(N/N=C/c1cc(Br)ccc1O)C(c1ccncc1)N1CCOCC1 (centres undefined),.,-7.2,.,58.3*,7.8

# Screening data from PubChem.
